Structures are written as SMILES. Values joined by “and” are separate entries in the source; they are usually repeats but may differ in a detail not shown here. Equal entries are not always repeated. The panel holds about 79,000 compounds, 15% with a hit somewhere; the sample as a whole holds those more often. A number with no mark means an inactive call. Active and inactive are the calls of the source. Cut-off read from the data, not from the text of the source: active = growth inhibition above about 70%; inactive = the rest.

The text below walks through data of PubChem BioAssay (NCI).

Test [1] can be described thus: NCI Yeast Anticancer Drug Screen. Data for the rad50 strain (AID 155).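 Note: 0% = growth of vehicle-only cultures of the same strain.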 As to conditions: S. cerevisiae rad50 strain growth inhibition, stronger effect = higher value. Summed up:
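Readout: growth inhibition relative to vehicle-treated cultures. Compound exposure was carried out in a genetically defined yeast strain deficient in DNA damage repair.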

The nature of test [2]: NCI Yeast Anticancer Drug Screen. Data for the mec2-1 strain (AID 157). As to conditions: S. cerevisiae mec2-1 strain, stronger effect = higher value. The gist of the method: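 Cells of the genetically defined mec2-1 yeast strain are incubated with test compound. Inhibition of growth is calculated against vehicle-treated controls.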
A short description of test [3]: NCI Yeast Anticancer Drug Screen. Data for the sgs1 mgt1 strain (AID 161).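 Note: 0% = growth of cultures given vehicle only.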 As to conditions: S. cerevisiae sgs1 mgt1 strain, stronger effect = higher value. The gist of the method: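 Genetically altered yeast, compound exposure, growth inhibition relative to vehicle.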
Test [4] is described as follows: NCI Yeast Anticancer Drug Screen. Data for the cln2 rad14 strain (AID 165).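 Note: 0% = growth equal to vehicle treated cultures.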 The settings on record: S. cerevisiae cln2 rad14 strain, stronger effect = higher value. The gist of the method:
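The screen exposed genetically defined yeast (cln2 rad14) to test compounds and scored growth inhibition relative to vehicle-treated controls.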

Test [5] in a line: NCI Yeast Anticancer Drug Screen. Data for the bub3 strain (AID 167). As to conditions: S. cerevisiae bub3 mutant strain, stronger effect = higher value. The gist of the method: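 Readout: yeast growth inhibition, expressed relative to vehicle-only wells. The test organism is a mutant strain from a panel with lesions in DNA repair or checkpoint genes.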
Test [6] is described as follows: NCI Yeast Anticancer Drug Screen. Data for the mlh1 rad18 strain (AID 175). The settings on record: S. cerevisiae mlh1 rad18 strain growth inhibition, stronger effect = higher value. The gist of the method:
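Compound-treated yeast growth, normalised to vehicle controls. Strain bears defined DNA repair mutations.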

Setting [7] is: at 5.0 µM (retest, dose inferred, filed as 0.5).
The mark [8] stands for this setting: at 50.0 µM (retest, dose inferred, filed as 5.0).

For the molecule `C1CN([PH+](N2CC2)N2CC2)CCO1.C1CN([PH+](N2CC2)N2CC2)CCO1.[I][Pt][I]`, the growth inhibition in test [1] (setting [7]) is 0%; in test [1] (setting [8]) it was 9%; in test [1] (at 50.0 µM), 36.8%; in test [2] (setting [7]), 2%; in test [2] (setting [8]) it was 5%; in test [2] (at 50.0 µM) it was 23.7%. For the same molecule, the growth inhibition in test [3] (setting [7]) was 1%; in test [3] (setting [8]), 5%; in test [3] (at 50.0 µM), 52.2%; in test [4] (setting [7]), 4%; in test [4] (setting [8]), 1%; in test [4] (at 50.0 µM) it was 17.9%. Moreover, the growth inhibition was 1% in test [5] (setting [7]); 15% in test [5] (setting [8]); 96.5% (active) in test [5] (at 50.0 µM); 1% in test [6] (setting [7]); 7% in test [6] (setting [8]); 6.4% in test [6] (at 50.0 µM).

As to `COc1cc(CC(=O)N2CC2)cc(OC)c1OC`, the growth inhibition is -6% in test [1] (setting [7]); -1% in test [1] (setting [8]); 7.85% in test [1] (at 50.0 µM); 0% in test [2] (setting [7]); 8% in test [2] (setting [8]); -3.1% in test [2] (at 50.0 µM). In addition, the growth inhibition in test [3] (setting [7]) was -6%; in test [3] (setting [8]), 2%; in test [3] (at 50.0 µM), -13.6%; in test [4] (setting [7]), -7%; in test [4] (setting [8]), -3%; in test [4] (at 50.0 µM), 39.4%. In addition, the growth inhibition was -5% in test [5] (setting [7]); -1% in test [5] (setting [8]); 13.9% in test [5] (at 50.0 µM); -2% in test [6] (setting [7]); -8% in test [6] (setting [8]); -13.8% in test [6] (at 50.0 µM).

Turning to `COc1cccc(C(Cc2ccc(N3C(N)=NC(N)=NC3(C)C)cc2)C(=O)Nc2ccc(S(=O)(=O)F)cc2)c1` (centres undefined), the growth inhibition is 8% in test [1] (setting [7]); 96% (active) in test [1] (setting [8]); 99.5% (active) in test [1] (at 50.0 µM); -139% in test [2] (setting [7]); 99% (active) in test [2] (setting [8]); 99.6% (active) in test [2] (at 50.0 µM). Besides, the growth inhibition in test [3] (setting [7]) was 1%; in test [3] (setting [8]), 99% (active); in test [3] (at 50.0 µM) it was 99.8% (active); in test [4] (setting [7]), -1%; in test [4] (setting [8]) it was 92% (active); in test [4] (at 50.0 µM), 96.7% (active). Also, the growth inhibition in test [5] (setting [7]) was 1%; in test [5] (setting [8]), 98% (active); in test [5] (at 50.0 µM), 95% (active); in test [6] (setting [7]), 6%; in test [6] (setting [8]), 99% (active); in test [6] (at 50.0 µM), 99.4% (active).

For the molecule `CCC1(O)CC(OC2CC(N(C)C)C(OC3CC4OC5CC(=O)C(C)OC5OC4C(C)O3)C(C)O2)c2c(cc3c(c2O)C(=O)c2c(O)ccc(O)c2C3=O)C1C(=O)OC` (centres undefined), the growth inhibition in test [1] (setting [7]) was 88% (active) and 93% (active); in test [1] (setting [8]), 97% (active) and 98% (active); in test [1] (at 50.0 µM), 89.9% (active) and 87.5% (active) and 91.9% (active); in test [2] (setting [7]) it was 71% (active) and 96% (active) and 95% (active); in test [2] (setting [8]) it was 98% (active); in test [2] (at 50.0 µM), 90% (active) and 89.7% (active) and 92% (active). Besides, the growth inhibition in test [3] (setting [7]) is 89% (active) and 79% (active) and 93% (active); in test [3] (setting [8]), 98% (active) and 97% (active); in test [3] (at 50.0 µM), 91% (active) and 90% (active); in test [4] (setting [7]), 73% (active) and 85% (active) and 86% (active); in test [4] (setting [8]), 96% (active) and 97% (active); in test [4] (at 50.0 µM) it was 88% (active) and 87.9% (active) and 91.4% (active). The growth inhibition in test [5] (setting [7]) was 93% (active) and 92% (active); in test [5] (setting [8]) it was 98% (active) and 97% (active); in test [5] (at 50.0 µM), 88.6% (active) and 87.2% (active) and 84.8% (active); in test [6] (setting [7]), 92% (active) and 96% (active) and 94% (active); in test [6] (setting [8]) it was 97% (active) and 96% (active) and 98% (active); in test [6] (at 50.0 µM), 89.8% (active) and 86% (active) and 89.9% (active).

On to `CC(CN1CCCCCCC1)C(C#N)(c1ccccc1)c1ccccc1` (centres undefined), for which the growth inhibition was 4% in test [1] (setting [7]); 47% in test [1] (setting [8]); 66.1% in test [1] (at 50.0 µM); 3% in test [2] (setting [7]); 39% in test [2] (setting [8]); 47.6% in test [2] (at 50.0 µM). In addition, the growth inhibition was 19% in test [3] (setting [7]); 74% (active) in test [3] (setting [8]); 67.5% in test [3] (at 50.0 µM); 6% in test [4] (setting [7]); 46% in test [4] (setting [8]); 84.1% (active) in test [4] (at 50.0 µM). In addition, the growth inhibition was 9% in test [5] (setting [7]); 68% in test [5] (setting [8]); 55.4% in test [5] (at 50.0 µM); 10% in test [6] (setting [7]); 55% in test [6] (setting [8]); 70.3% (active) in test [6] (at 50.0 µM).

For `CC[C@@]1(O)CC(OC2CC(N3CCOCC3)C(O)C(C)O2)c2c(O)c3c(c(O)c2[C@H]1O)C(=O)c1cccc(O)c1C3=O` (some centres undefined), the growth inhibition in test [1] (setting [7]) is 96% (active); in test [1] (setting [8]), 98% (active); in test [1] (at 50.0 µM), 59.3%; in test [2] (setting [7]), 36%; in test [2] (setting [8]), 99% (active); in test [2] (at 50.0 µM) it was 51.2%. Also, the growth inhibition was 63% in test [3] (setting [7]); 99% (active) in test [3] (setting [8]); 49.4% in test [3] (at 50.0 µM); 31% in test [4] (setting [7]); 99% (active) in test [4] (setting [8]); 97.3% (active) in test [4] (at 50.0 µM). Further, the growth inhibition is 24% in test [5] (setting [7]); 99% (active) in test [5] (setting [8]); 99% (active) in test [5] (at 50.0 µM); 52% in test [6] (setting [7]); 98% (active) in test [6] (setting [8]); 51.1% in test [6] (at 50.0 µM).

In the case of `CC(C)c1c(O)c(O)c2c(c1O)C(=O)C(O)=C1C(C)(C)CCC[C@@]12C`, the growth inhibition was 48% in test [1] (setting [7]); 95% (active) in test [1] (setting [8]); 86.8% (active) in test [1] (at 50.0 µM); 72% (active) in test [2] (setting [7]); 96% (active) in test [2] (setting [8]); 88.8% (active) in test [2] (at 50.0 µM). In addition, the growth inhibition was 79% (active) in test [3] (setting [7]); 95% (active) in test [3] (setting [8]); 88.6% (active) in test [3] (at 50.0 µM); 64% in test [4] (setting [7]); 96% (active) in test [4] (setting [8]); 85.8% (active) in test [4] (at 50.0 µM). Also, the growth inhibition was 84% (active) in test [5] (setting [7]); 95% (active) in test [5] (setting [8]); 84.9% (active) in test [5] (at 50.0 µM); 86% (active) in test [6] (setting [7]); 89% (active) in test [6] (setting [8]); 80.4% (active) in test [6] (at 50.0 µM).

As to `N#CC(Nc1c(N)nc(-c2ccccc2)nc1N)c1ccc(N(CCCl)CCCl)cc1` (centres undefined), the growth inhibition in test [1] (setting [7]) was 4%; in test [1] (setting [8]), 45%; in test [1] (at 50.0 µM) it was 57.5%; in test [2] (setting [7]) it was -18%; in test [2] (setting [8]) it was 26%; in test [2] (at 50.0 µM), 66%. Moreover, the growth inhibition in test [3] (setting [7]) is 2%; in test [3] (setting [8]) it was 43%; in test [3] (at 50.0 µM), 59.8%; in test [4] (setting [7]) it was -10%; in test [4] (setting [8]) it was 9%; in test [4] (at 50.0 µM), 53.1%. Further, the growth inhibition in test [5] (setting [7]) was -4%; in test [5] (setting [8]), -4%; in test [5] (at 50.0 µM) it was 0.75%; in test [6] (setting [7]) it was 27%; in test [6] (setting [8]), 90% (active); in test [6] (at 50.0 µM), 55.6%.
